Assay outcomes deposited in PubChem BioAssay by National Center for Advancing Translational Sciences (NCATS).
TRPML1 ag – agonists of human TRPML1 channel | activation, % (test concentration not listed) | TRPML1-expressing cells, Ca2+ dye fluorescence, FDSS | hit rate 0.12% among 410,000 | Q9GZU1; in the data active = activation above about 50%; inconclusive = mostly about 30% to 49%; also: 0% is about no effect
Target sequence (Q9GZU1 whole entry, looked up): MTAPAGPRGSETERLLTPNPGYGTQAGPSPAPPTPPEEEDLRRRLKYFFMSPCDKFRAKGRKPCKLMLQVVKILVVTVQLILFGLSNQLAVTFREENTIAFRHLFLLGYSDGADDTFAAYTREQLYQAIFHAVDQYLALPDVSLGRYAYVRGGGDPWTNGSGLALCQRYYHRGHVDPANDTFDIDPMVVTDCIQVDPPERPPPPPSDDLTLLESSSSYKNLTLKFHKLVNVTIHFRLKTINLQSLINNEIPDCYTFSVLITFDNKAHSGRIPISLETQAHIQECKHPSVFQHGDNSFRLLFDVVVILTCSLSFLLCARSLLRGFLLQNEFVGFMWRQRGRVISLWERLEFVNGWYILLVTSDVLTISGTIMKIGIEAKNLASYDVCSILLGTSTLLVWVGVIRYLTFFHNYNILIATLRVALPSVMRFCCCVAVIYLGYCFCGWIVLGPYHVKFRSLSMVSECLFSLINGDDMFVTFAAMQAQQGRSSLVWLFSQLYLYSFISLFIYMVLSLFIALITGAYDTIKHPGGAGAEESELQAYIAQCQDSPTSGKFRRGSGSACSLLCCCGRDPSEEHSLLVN
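Calcium fluorescence on an FDSS kinetic reader gave the read-out. Tet-induced TRPML1-DL cells were plated overnight, dye-loaded (Ca8 with quencher, 45-90 min, room temperature, dark), then read 110 s after compound addition, and again 110 s after 4uM final 54-4 (EC80).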
GLP1R inv ag – inverse agonists of human GLP-1 receptor | Potency, µM (doses to about 38.3 µM), without a hit: at the highest dose activity change, negative = inhibition, most hits filed as inhibitors | hit rate 1.6% among 410,000 | HEK293 GLP-1R CRE-luciferase, luminescence, 24 h; GLP-1R form is constitutively active; also: potency is read from the fitted curve at half-maximal effect; % is scaled to controls: 0 for no effect and ±100 for the full control effect; nearly all actives have a fitted effect of over 55% in size
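Seeding at 200 cells/uL, 12 h culture, 24 hr compound treatment, then luciferase reagent and a luminescence read; cells are HEK293 stably expressing a constitutively active GLP-1R plus cAMP-responsive luciferase.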
GLP1R ag – agonists of human GLP-1 receptor; Potency, µM (titrated, usually from 45.6 µM), inactives show at the top dose activation, usual class: activators; hit rate 0.007% among 380,000; P43220; HEK293 GLP-1R CRE-luciferase, luminescence, 4-6 h; cells express a hypersensitive GLP-1R form; also: potency is read from the fitted curve at half-maximal effect; % of control where 0% means no effect
TRPML1 inh – inhibitors of human TRPML1 channel | Q9GZU1 | TRPML1-inducible cells, Ca2+ dye fluorescence, FDSS; active compounds read low; inhibition of EC80 agonist-evoked calcium signal | activity change, negative = inhibition, % (no concentration beside the values) | hit rate 0.02% among 390,000 | AID 624415; in the data active = activity change below about -50%; inconclusive = between about -30% and that limit;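 also: stimulus is agonist 54-4 at its EC80 concentration; % is scaled to controls: 0 for no effect and ±100 for the full control effect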
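Tet-induced TRPML1-DL cells loaded with Ca8 no-wash calcium dye were read kinetically on FDSS. Compound addition was followed by EC80 agonist 54-4 (4 uM final); inhibition was read over 110 s.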
GLP1R cytotox – cytotoxicity counter-screen for GLP-1 receptor inverse agonists; HEK293 cAMP-luciferase reporter cells, luminescence, 24 h; Potency, µM (doses to about 38.3 µM), for the others: at the highest dose activity change, negative = inhibition, most hits filed as inhibitors; hit rate 0.13% among 410,000; AID 624418;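 also: loss of luciferase light is scored as toxicity; potency is read from the fitted curve at half-maximal effect; % is scaled to controls: 0 for no effect and ±100 for the full control effect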
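Compound-treated cells are incubated 24 hr at 37 deg C under 5% CO2 after a 12 hour attachment period, then luciferase detection reagent is added and luminescence is measured following 12 min at room temperature; lowered signal indicates toxicity.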
An asterisk follows results filed as active. Sampled rows, rich in hits. Any-hit rate of the full collection: about 1.8%. Unless noted, calls follow the shape of the dose curve; as a rule, active = well fitted curve in the direction sought with a large enough effect; inconclusive = small, poorly fitted or top-dose-only effect, or another doubt; inactive = no such curve, though single readings can be large; an effect the other way counts as inactive or inconclusive.

Screening Cc1ccc(N2C(=O)N(CC(=O)Nc3cc(Cl)ccc3C)C(=O)C2C)cc1 (configuration not stated) returned TRPML1 ag 3.7, GLP1R inv ag 10µM*, GLP1R ag -3.1%, TRPML1 inh 25.0 and GLP1R cytotox 8.5%.
For Cc1cc2ncc(-c3ncc(C(F)(F)F)cc3Cl)cn2n1 the results were TRPML1 ag 0.0, GLP1R inv ag 5.01µM*, GLP1R ag -22.2%, TRPML1 inh -9.2 and GLP1R cytotox 12.0%.
`CCC[C@H]1CN(c2ccc(Br)cc2)C(=O)[C@@H]1CC(=O)Nc1ccccc1` gave TRPML1 ag -0.6, GLP1R inv ag 11.2µM*, GLP1R ag -0.3%, TRPML1 inh 18.9 and GLP1R cytotox -4.2%.
COc1cccc(Sc2nc(N(C)C)ncc2S(=O)(=O)c2ccc(Cl)cc2)c1 was read as TRPML1 ag 0.4.
Cc1cc(C)cc(C(=O)N(Cc2nc(-c3ccc(Cl)cc3)no2)C(C)C)c1 was read as TRPML1 ag -0.7, GLP1R inv ag -6.0%, GLP1R ag 0.0%, TRPML1 inh 7.4 and GLP1R cytotox 2.6%.
O=C(Nc1nc2cc3c(cc2s1)OCO3)C1=COCCO1 was read as TRPML1 ag 0.0, GLP1R inv ag 2.24µM*, GLP1R ag -15.2%, TRPML1 inh -8.4 and GLP1R cytotox -8.2%.
CCOC(=O)c1c(NC(NC(=O)C(C)C)C(Cl)(Cl)Cl)sc2c1CCC2 (configuration not stated) was read as TRPML1 ag 3.2, GLP1R inv ag 5.62µM*, GLP1R ag -4.3%, TRPML1 inh -11.9 and GLP1R cytotox -2.6%.
For O=c1[nH]c(=O)n(C(c2ccccc2)(c2ccccc2)c2ccccc2)cc1N(CCO)CCO the results were TRPML1 ag 0.6, GLP1R inv ag 10µM*, GLP1R ag -1.2%, TRPML1 inh -6.6 and GLP1R cytotox 7.5%.
For O=C(NCc1ccccc1Cl)C(=O)NCC(c1cccs1)S(=O)(=O)c1ccccc1 (configuration not stated) the results were TRPML1 ag 0.3, GLP1R inv ag inconclusive, TRPML1 inh 5.2 and GLP1R cytotox 2.2%.
For O=C(CNc1cccc2ccccc12)N/N=C/c1ccc(OC(=O)/C=C/c2ccco2)cc1 the results were TRPML1 ag -0.4, GLP1R inv ag 8.91µM*, GLP1R ag 0.1%, TRPML1 inh 3.5 and GLP1R cytotox -18.6%.
Screening Cc1nc2ccc(S(=O)(=O)N(CC(=O)Nc3cccc(Cl)c3)Cc3ccccc3)cc2s1 returned TRPML1 ag 4.8, GLP1R inv ag -38.7%, TRPML1 inh 22.8 and GLP1R cytotox 2.9%.
`C[C@H]1CN([C@@H](C)CO)C(=O)Cc2cc(NC(=O)CCC(F)(F)F)ccc2O[C@H]1CN(C)Cc1ccc(-c2ccccc2)cc1` gave TRPML1 ag 0.3, GLP1R inv ag 4.47µM*, GLP1R ag -1.0%, TRPML1 inh 32.3 and GLP1R cytotox 1.7%.
Screening Cc1cc(O)cc(O)c1-c1onc(C(F)(F)F)c1-c1cscn1 returned TRPML1 ag 1.8, GLP1R inv ag 7.94µM*, GLP1R ag -14.1%, TRPML1 inh 14.6 and GLP1R cytotox -20.4%.
For CC(=O)n1cc(N(C(=O)CCl)c2ccccc2)c2ccccc21 the results were TRPML1 ag -0.2, GLP1R inv ag 3.55µM*, GLP1R ag 0.9%, TRPML1 inh 0.7 and GLP1R cytotox inconclusive.
`CCOc1ccc(C(=O)N(Cc2ccc(C(C)C)cc2)Cc2ccco2)cc1` gave TRPML1 ag 1.7, GLP1R inv ag inconclusive, TRPML1 inh -6.6 and GLP1R cytotox -16.6%.
COc1ccc(O)c(-c2c(-c3ccc(Cl)cc3)n[nH]c2C)c1 was read as TRPML1 ag 0.3, GLP1R inv ag 10µM*, GLP1R ag 3.5%, TRPML1 inh 15.4 and GLP1R cytotox 13.4%.
Screening Cc1ccc(C(=O)N2c3nc(-c4ccco4)nn3C3(CCCCC3)[C@@H]3CCCC[C@@H]32)cc1 returned TRPML1 ag 2.1, GLP1R inv ag inconclusive, TRPML1 inh 0.5 and GLP1R cytotox -9.4%.
COc1ccc2[nH]c(C(O)C(O)c3nc4c(OC)c(OC)ccc4[nH]3)nc2c1OC (configuration not stated) was read as TRPML1 ag -0.6.
